High-throughput results as filed in PubChem BioAssay.
Most compounds without a hit are left out; they make up all but 2.2% or so of the library.
m5-HT2A agonist = mouse Htr2a agonists via beta-arrestin recruitment, primary screen, cell-based, luminescence. 5-hydroxytryptamine receptor 2A (Mus musculus), P35363. CHO-K1 mHTR2A beta-arrestin complementation; percent of 30 µM serotonin response. activation, % at 7.6 µM. hit rate 0.66% among 360,000;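 active = activation above a run cutoff, the mean activation of all tested compounds plus 3 SD, cut at about 14% in these data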;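 note: 0% = plate median of compound wells and 100% = 30 µM serotonin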
Target sequence (P35363 whole entry, looked up): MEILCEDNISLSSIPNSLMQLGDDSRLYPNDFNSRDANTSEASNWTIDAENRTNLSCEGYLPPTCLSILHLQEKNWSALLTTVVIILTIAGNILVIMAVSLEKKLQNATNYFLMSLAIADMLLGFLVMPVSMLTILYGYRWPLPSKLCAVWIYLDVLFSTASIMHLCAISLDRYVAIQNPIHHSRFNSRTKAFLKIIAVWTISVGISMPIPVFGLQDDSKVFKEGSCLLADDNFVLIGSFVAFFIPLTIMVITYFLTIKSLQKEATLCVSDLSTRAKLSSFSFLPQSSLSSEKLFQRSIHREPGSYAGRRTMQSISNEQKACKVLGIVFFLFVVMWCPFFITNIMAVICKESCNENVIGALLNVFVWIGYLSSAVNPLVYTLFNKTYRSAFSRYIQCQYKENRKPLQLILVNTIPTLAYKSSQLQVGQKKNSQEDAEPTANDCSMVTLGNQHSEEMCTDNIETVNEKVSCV
VLA-4 inh = inhibition in human VLA-4 binding assay, primary screen, VLA-4 allosteric modulator project, MLPCN library, flow cytometry, VLA-4 expressing cells; inhibition, % (about 7 µM as worked out from the volumes in the protocol); ligand binding flow cytometry; hit rate 0.2% among 330,000; Integrin alpha-4 (Homo sapiens), P13612; AID 2557, 2010; in the data active = inhibition above about 50%
JMJD2C inh = inhibitors of GASC-1 histone demethylase, primary screen, biochemical, fluorescence, DELFIA europium. inhibition, % at 2.35 µM. AID 2099, 2009. hit rate 0.069% among 330,000. GST-JMJD2C(1-420) H3K9me3 demethylation;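 active = more than half of a compound's replicate wells show inhibition beyond 50%, single wells judged on their own value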;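 note: signal counts dimethyl H3K9 product captured on neutravidin plate; 0% = median of DMSO wells and 100% = 0.3 times that DMSO median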
MEX-5 binding = MEX-5 zinc finger RNA-binding disruptors – biochemical, C. elegans, fluorescence polarization, MLPCN library, primary screen; AID 1832, 2009; hit rate 0.38% among 300,000; Zinc finger protein mex-5 (Caenorhabditis elegans), Q9XUB2; MEX-5/FITC-TCR2 RNA binding; hits give low values; activity score (negative = inhibition of binding), % at 10 µM;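 active = inhibition past about -25% in most replicates, and total fluorescence under double the plate's negative control median, limit read from the data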;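 note: 0% = DMSO and -100% = 5 µM competing unlabeled TCR2 RNA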
Exocytosis inh = LAMP-1 surface exposure blockers, TALL-104 cells – cell-based, flow cytometry, MLPCN library, primary screen. TALL-104 LAMP-1 surface exposure; cells stimulated with thapsigargin and PMA. inhibition, % at 10 µM. hit rate 0.66% among 360,000. AID 651702, 2012;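 active = inhibition above about 55%, limit read from the data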
V-ATPase pH = regulators of yeast V-ATPase proton pumping, primary screen, pHLuorin cytosolic pH fluorescence | S. cerevisiae | response, % at 10 µM | hit rate 0.37% among 350,000 | AID 504577, 2011; in the data active = response mostly above about 7.3%, no sharp cut-off; inactive = mostly below about 5.4%; note: actives read high
VLA-4 mod pick = retest of VLA-4 allosteric modulators, confirmation, cell-based, cherry-picked plates, U937, HUTS-21 LIBS antibody; shares compounds with VLA-4 inh; U937 cells, HUTS-21 LIBS mAb binding, flow cytometry; LDV ligand present at threefold Kd; inhibition, % at 6.7 µM; hit rate 2% among 1,300; in the data active = inhibition above about 40%;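 note: 0% = ligand without compound and 100% = no ligand background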
An asterisk follows results filed as active.

`CC(OC(=O)c1ccc(O)cc1)C(=O)Nc1cc(C(F)(F)F)ccc1Cl` (centres undefined) gave m5-HT2A agonist -6.2, VLA-4 inh 3.5, JMJD2C inh 1.7, MEX-5 binding 1.2, Exocytosis inh 3.6, V-ATPase pH 5.0 and VLA-4 mod pick -8.6.
Cc1c(NC(=O)c2ccccc2N(C)S(=O)(=O)c2ccccc2)c(=O)n(-c2ccccc2)n1C was read as m5-HT2A agonist -0.5, VLA-4 inh 7.7, JMJD2C inh 4.7, MEX-5 binding 1.2, Exocytosis inh -3.7, V-ATPase pH 1.7 and VLA-4 mod pick -3.9.
CC1=NN(C(N)=S)C(=O)C1N=Nc1ccccc1O (centres undefined) was read as m5-HT2A agonist -13.9, VLA-4 inh 0.2, JMJD2C inh 15.2, MEX-5 binding 4.6, Exocytosis inh -3.2 and V-ATPase pH 4.8.
CNC(=S)N/N=C/c1c(C)nn(-c2cccc(Cl)c2)c1Cl was read as m5-HT2A agonist 1.7, VLA-4 inh 40.2, JMJD2C inh -27.6, MEX-5 binding 3.2, Exocytosis inh 2.9, V-ATPase pH -0.8 and VLA-4 mod pick 7.0.
For O=C(Nc1ccccc1F)c1cc(S(=O)(=O)N2CCOCC2)ccc1N1CCOCC1 the results were m5-HT2A agonist -0.4, Exocytosis inh -5.0, V-ATPase pH 3.0 and VLA-4 mod pick -2.1.
For Cc1cc(C)n(/C(=C\N(C)C)C(=O)c2cccc([N+](=O)[O-])c2)n1 the results were m5-HT2A agonist -0.2, VLA-4 inh 41.7, JMJD2C inh -27.8, MEX-5 binding -1.5, Exocytosis inh -4.1, V-ATPase pH 1.7 and VLA-4 mod pick -17.5.
`CSc1ccccc1NC(=O)COC(=O)c1cnc(C)cn1` gave m5-HT2A agonist -5.1, VLA-4 inh 17.5, JMJD2C inh 1.5, Exocytosis inh 1.8 and V-ATPase pH 0.7.
For C[C@H](c1ccccc1)N1C[C@@H](COCc2ccccc2)Oc2cc(N3CC[C@H](N(C)C)C3)ccc2S1(=O)=O the results were m5-HT2A agonist -2.3 and Exocytosis inh 53.4.
Screening CCOc1ccc(S(=O)(=O)n2nc(C)c(S(=O)(=O)N3CCOCC3)c2C)cc1 returned m5-HT2A agonist 8.6, VLA-4 inh 100.0*, JMJD2C inh 5.6, MEX-5 binding 3.0, Exocytosis inh -1.7, V-ATPase pH 3.0 and VLA-4 mod pick -2.1.
Screening C#CCOc1ccc2c(C)cc(=O)oc2c1 returned m5-HT2A agonist 2.1, VLA-4 inh 51.8*, JMJD2C inh -3.0, MEX-5 binding 0.0, Exocytosis inh 6.0, V-ATPase pH 3.5 and VLA-4 mod pick inactive.
For CCc1cc(=O)[nH]c(-n2[nH]c(-c3ccccc3)cc2=O)n1 the results were m5-HT2A agonist -3.1, VLA-4 inh -8.6, JMJD2C inh -20.1, MEX-5 binding 15.4, Exocytosis inh 3.1, V-ATPase pH 1.9 and VLA-4 mod pick 3.7.
Screening CCOc1ccc(CN2CCN(Cc3cn(CC)nc3C)CC2CCO)cc1 (centres undefined) returned m5-HT2A agonist 0.1, VLA-4 inh 41.6, JMJD2C inh inconclusive, MEX-5 binding 3.7, Exocytosis inh 2.9, V-ATPase pH -0.2 and VLA-4 mod pick 2.1.
Screening O=C(COC(=O)c1ccccc1Br)Nc1ccc(F)cc1 returned m5-HT2A agonist -0.1, VLA-4 inh 11.3, JMJD2C inh -11.8, MEX-5 binding 0.3, Exocytosis inh 0.6, V-ATPase pH 1.3 and VLA-4 mod pick 5.3.
`CC(=O)c1ccc(NC(=O)COC(=O)c2ccc(F)cc2F)cc1` gave m5-HT2A agonist -1.7, VLA-4 inh 10.8, JMJD2C inh 12.6, MEX-5 binding 0.0, Exocytosis inh 0.0, V-ATPase pH 1.9 and VLA-4 mod pick -2.1.
Screening CC1CCN(C(=O)COc2ccc3ccccc3c2Br)CC1 returned m5-HT2A agonist -9.4, VLA-4 inh -1.3, JMJD2C inh -6.9, MEX-5 binding 0.9, Exocytosis inh 0.4 and V-ATPase pH 8.9.
For FC(F)(F)c1nnc(-c2ccccc2)nc1Sc1ccc(Cl)cc1 the results were m5-HT2A agonist 3.4, VLA-4 inh 72.1*, JMJD2C inh -0.8, MEX-5 binding -0.9, Exocytosis inh 52.4, V-ATPase pH -2.7 and VLA-4 mod pick 50.0*.
Cc1ccccc1S(=O)(=O)NC(=O)C1(C)CCN1C(=O)C1CCCCC1 (centres undefined) was read as m5-HT2A agonist -2.3 and Exocytosis inh -2.2.
For COc1cccc(-c2cc(=O)c3cc(NC(=O)c4ccc(Cl)cc4)ccc3[nH]2)c1 the results were m5-HT2A agonist 2.1, VLA-4 inh 50.1*, JMJD2C inh -10.7, MEX-5 binding -3.2, Exocytosis inh 1.7, V-ATPase pH 9.5 and VLA-4 mod pick -2.1.
For CCOc1ccc(NS(=O)(=O)c2ccc(C(=O)N(C)CC(=O)Nc3ccc(C)cc3)cc2)cc1 the results were m5-HT2A agonist -2.2, VLA-4 inh -6.9, JMJD2C inh 0.1, MEX-5 binding 0.5, Exocytosis inh 2.0 and V-ATPase pH -1.1.
`O=C(CNC(=O)c1ccc(-c2ccccc2)cc1)OCc1c(Cl)cccc1Cl` gave m5-HT2A agonist 1.2, VLA-4 inh 52.5*, JMJD2C inh 2.2, MEX-5 binding 1.0, Exocytosis inh -0.4, V-ATPase pH -2.5 and VLA-4 mod pick 6.2.
For CCCCSc1nc2c(c(C(F)(F)F)c1C#N)CCC2 the results were m5-HT2A agonist -0.9, VLA-4 inh 64.0*, JMJD2C inh -8.1, MEX-5 binding 2.5, Exocytosis inh 4.7, V-ATPase pH 1.8 and VLA-4 mod pick 2.7.
CCN1C(=O)Cc2cc(S(=O)(=O)NCCc3ccccc3)ccc21 was read as m5-HT2A agonist -0.6, VLA-4 inh 2.7, JMJD2C inh 5.4, MEX-5 binding 0.7, Exocytosis inh 5.9, V-ATPase pH -39.6 and VLA-4 mod pick 4.7.
Screening Cc1cc(C)n(-c2nc3c(c(=O)[nH]c(=O)n3C)n2Cc2cccc(Br)c2)n1 returned m5-HT2A agonist 1.9, VLA-4 inh 54.2*, JMJD2C inh 0.0, MEX-5 binding -1.5, Exocytosis inh 0.4, V-ATPase pH 2.6 and VLA-4 mod pick 6.4.
For Cc1nn(-c2cc(N3CCOCC3)ccc2N)c(=O)c2ccccc12 the results were m5-HT2A agonist -4.6, VLA-4 inh 63.8*, JMJD2C inh 7.2, MEX-5 binding 1.1, Exocytosis inh 4.2, V-ATPase pH -3.1 and VLA-4 mod pick 1.2.
